A selection: hits, their analogues and other compounds. The true share with any hit is near 2.3%.
TDP-43 yeast inh = inhibitors of TDP-43 toxicity in yeast | 1.8% of 410,000 active | AID 652104 | TDP-43 expressing yeast growth rescue, BacTiter-Glo, 24 h | Potency, µM (doses to about 46.1 µM), for the others: at the highest dose growth rescue (activation), usual class: activators; note: potency is the fitted concentration of half-maximal effect; % of control where 0% means no effect; nearly all actives have a fitted effect of over 50% in size
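Readout is BacTiter-Glo luminescence of cell growth, so inhibitors register as activators. TDP-43-expressing yeast at OD600=0.02 in galactose medium, after raffinose pregrowth to mid-log, were incubated with compound for 24 hr at 30 deg C.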
FUS yeast rescue = rescues growth of FUS-expressing yeast. 0.24% of 390,000 active. S. cerevisiae FUS-expressing, growth rescue, OD600, 24 h. AID 1347120. Potency, µM (doses to about 76.6 µM), actives largely listed as activators;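 note: potency is the fitted concentration of half-maximal effect; plate controls were DMSO vehicle for no effect and reference control for full effect; nearly all actives have a fitted effect of over 55% in size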
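Yeast FUS proteinopathy model; galactose-induced FUS (2%), starting OD 0.005. Cpds in dilution series, 24hr, 30C, 99% humidity. Abs 600 nm growth. Pos ctrl CP55940 (top 92uM final); neg ctrl DMSO.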
pAkt inh = inhibitors of Akt phosphorylation; 0.32% of 360,000 active; Neuro2A IGF-stimulated pAkt S473 HTRF, 20 min; stronger effect = lower value; activity change, % for hits at 50 µM; in the data active = activity change below about -80%; inconclusive = mostly about -51% to -80%; note: % is set by controls: 0 for no effect and ±100 for the full control effect
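Neuro2A cells in DMEM with 0.5% FBS, overnight at 37 deg C, given compound at single 50 µM final, then IGF (6 nM final) for 20 min at 37 deg C. Lysed; phospho-Akt Ser473 by HTRF after 24 h, 665/615 ratio.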
aSyn yeast inh = rescues yeast growth from alpha-synuclein toxicity. Yeast expressing alpha-synuclein, growth rescue, BacTiter-Glo, 24 h. Potency, µM (series often up to 46.1 µM), inactives show at the top dose growth rescue (activation), hits mostly activators. 0.14% of 370,000 active. AID 652106; note: potency is the fitted concentration of half-maximal effect; % of control where 0% means no effect; nearly all actives have a fitted effect of over 65% in size
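Rescue of yeast growth: cells expressing toxic alpha-synuclein, induced in galactose at OD600 0.02, incubated with compound 24 h at 30 C. ATP luminescence quantified growth; inhibitors of toxicity appear as activators.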
Abeta yeast res = A-beta toxicity reversal in yeast; 0.063% of 410,000 active; Potency, µM (top dose mostly 46.1 µM), actives largely listed as activators; yeast expressing A-beta42, growth rescue, OD600, 48 h; response scale: 0% DMSO, 100% iron-clioquinol control; note: potency is the fitted concentration of half-maximal effect; nearly all actives have a fitted effect of over 55% in size
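Yeast A-beta toxicity model in growth medium with pinned compounds, 48 h at 30 C; growth read as absorbance at 600 nm. Normalized to FeCl3/clioquinol equimolar mix (positive) and DMSO (negative).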
Numbers without * were called inactive; ! = not active in a repeat; [ ] = another dose, or the depositor's remark. Unless noted, calls come from the whole dose curve; as a rule, active = well fitted curve in the direction sought with a large enough effect; inconclusive = small, poorly fitted or top-dose-only effect, or another doubt; inactive = no such curve, though single readings can be large; an effect the other way counts as inactive or inconclusive.

`Nc1nc(CN2CCCCCC2)nc(Nc2ccccc2)n1` gave TDP-43 yeast inh 0.1%, FUS yeast rescue inactive, pAkt inh inactive, aSyn yeast inh -0.1% and Abeta yeast res inactive.
Screening CCC12CN3CC(CC)(CN(C1)C3c1ccc(OC(C)C)cc1)C2=O (configuration not stated) returned TDP-43 yeast inh 11.7%, FUS yeast rescue inactive, pAkt inh -111.9%*, aSyn yeast inh 0.4% and Abeta yeast res inactive.
CCC(=O)N1CCCc2cc(S(=O)(=O)Nc3ccc(C)c(C)c3)ccc21 was read as TDP-43 yeast inh 12.6%, FUS yeast rescue inactive and Abeta yeast res inactive.
For C/C(=N\NC(=O)c1ccc(Br)cc1)c1ccccc1 the results were TDP-43 yeast inh -19.7%, FUS yeast rescue inactive, pAkt inh -111.2%*, aSyn yeast inh -6.8% and Abeta yeast res inactive.
Screening Cc1ccc([N+](=O)[O-])cc1S(=O)(=O)N1CCC(C)CC1 returned TDP-43 yeast inh 15.8µM*, FUS yeast rescue inactive, pAkt inh inactive, aSyn yeast inh 12.8% and Abeta yeast res inactive.
CCCN(C(=O)COc1cc(=O)n(CC)c2ccccc12)c1ccc(C(C)C)cc1 was read as TDP-43 yeast inh 22.4µM*, FUS yeast rescue inconclusive and Abeta yeast res inactive.
`NC1=C(Br)C(=O)c2ncccc2C1=O` gave TDP-43 yeast inh 11.2µM*, pAkt inh inactive, aSyn yeast inh -5.8% and Abeta yeast res inactive.
`O=C(COc1ccc(F)cc1)Nc1nc(-c2ccccn2)cs1` gave TDP-43 yeast inh -53.6%, FUS yeast rescue inactive, pAkt inh inactive, aSyn yeast inh -19.6% and Abeta yeast res inactive.
Screening O=C(c1cc(-c2ccccc2Cl)nc2ccccc12)N1CCN(c2ccccc2O)CC1 returned TDP-43 yeast inh 20µM*, FUS yeast rescue inactive, pAkt inh inactive, aSyn yeast inh -18.1% and Abeta yeast res inactive.
`Cc1cccc(C(=O)N2CCC(=O)N([C@H](COCc3cccc(Cl)c3)Cc3ccccc3)CC2)c1` gave TDP-43 yeast inh 35.5µM*, FUS yeast rescue inconclusive, pAkt inh inactive, aSyn yeast inh inconclusive and Abeta yeast res inactive.
Screening O=C(Nc1ccc(F)cc1)c1ccccc1Oc1ccc(C(F)(F)F)cc1[N+](=O)[O-] returned TDP-43 yeast inh 22.4µM*, pAkt inh inactive, aSyn yeast inh 14.1µM* and Abeta yeast res inactive.
`Cc1cccc(C(=O)NCCc2sc(-c3ccccc3)nc2C)c1` gave TDP-43 yeast inh inconclusive, FUS yeast rescue inactive, aSyn yeast inh inconclusive and Abeta yeast res inactive.
`Cc1ccc(C(=O)n2nc(C)c(S(=O)(=O)N3CCCCCC3)c2C)cc1` gave TDP-43 yeast inh 11.0%, FUS yeast rescue inactive and Abeta yeast res inactive.
Screening CCCSc1nnc2c(n1)OC(c1ccc(Br)s1)Nc1ccccc1-2 (configuration not stated) returned TDP-43 yeast inh -15.3%, FUS yeast rescue inactive and Abeta yeast res inactive.
`CC(C)(C)C(=O)Nc1nnc(COc2ccc(Cl)cc2)s1` gave TDP-43 yeast inh 11.2µM*, FUS yeast rescue inactive, pAkt inh inactive, aSyn yeast inh 25.6% and Abeta yeast res inconclusive.
`COc1cc(OC)cc(C(=O)NNc2nc3cc4c(cc3s2)OCO4)c1` gave TDP-43 yeast inh 10µM*, FUS yeast rescue inactive, pAkt inh inactive, aSyn yeast inh 7.0% and Abeta yeast res inactive.
`CN(C(=O)c1nc(-c2cccc(F)c2)n2c1CCCCC2)c1ccccc1F` gave TDP-43 yeast inh -1.0%, FUS yeast rescue inactive and Abeta yeast res inactive.
For Cc1ccc(CCNC(=O)c2ccc3c(c2)c(C)c(C)n3Cc2ccccc2)cc1 the results were TDP-43 yeast inh 4.6%, FUS yeast rescue inactive and Abeta yeast res inactive.
CC(c1ccccc1)n1cc2c(c1-c1ccccc1Br)c(=O)n(C)c(=O)n2C (configuration not stated) was read as TDP-43 yeast inh 14.1µM*, FUS yeast rescue inconclusive and Abeta yeast res inactive.
Screening CCOC(=O)/C(=C\c1ccccc1)C(=O)c1cc(C(C)=O)c(Nc2ccccc2)s1 returned TDP-43 yeast inh -11.4%, FUS yeast rescue inactive, pAkt inh inactive, aSyn yeast inh 28.3% and Abeta yeast res inactive.
Screening COc1ccc(-c2csc(C(C)(O)c3ccc(OC)cc3)n2)cc1 (configuration not stated) returned TDP-43 yeast inh 0.0%, FUS yeast rescue inactive, pAkt inh inactive, aSyn yeast inh 6.31µM* and Abeta yeast res inconclusive.
CCCNC(=O)Nc1cc(C(=O)NCc2cccc(OCC)c2)ccc1N1CCCC1 was read as TDP-43 yeast inh 11.2%, FUS yeast rescue inactive and Abeta yeast res inactive.
For Cc1cc(NC(=O)Nc2nc3c(s2)CCCCCC3)ccc1Br the results were TDP-43 yeast inh 24.3%, FUS yeast rescue inactive and Abeta yeast res inactive.
For CC(=O)NCCNc1nc2cc(-c3ccccc3CO)sc2c(=O)n1C the results were TDP-43 yeast inh 35.5µM*, FUS yeast rescue inactive, pAkt inh inactive, aSyn yeast inh inconclusive and Abeta yeast res inactive.
`C=Cc1ccc(Cn2c(=O)cc(C)c3c(C)nn(-c4ccccc4)c32)cc1` gave TDP-43 yeast inh 3.0%, FUS yeast rescue inactive and Abeta yeast res inactive.
For COc1ccccc1N1CCN(C(=O)c2cc(=O)c3c(C)cc(C)cc3o2)CC1 the results were TDP-43 yeast inh 25.1µM*, FUS yeast rescue inactive, pAkt inh inactive, aSyn yeast inh -3.5% and Abeta yeast res inactive.
CCOC(=O)Cc1c(C)c2c(C)nn(-c3ccccc3)c2oc1=O was read as TDP-43 yeast inh inconclusive, FUS yeast rescue inactive, pAkt inh -103.1%*, aSyn yeast inh 0.1% and Abeta yeast res inactive.
`CCOc1ccc(CC(=O)NCCc2csc(-c3ccc(C)cc3)n2)cc1` gave TDP-43 yeast inh 0.0%, FUS yeast rescue inconclusive and Abeta yeast res inactive.
Screening COc1ccc(C2C(C(=O)Nc3cc(C)on3)c3ccccc3C(=O)N2C)cc1 (configuration not stated) returned TDP-43 yeast inh 0.3%, FUS yeast rescue inactive, pAkt inh inactive, aSyn yeast inh -2.7% and Abeta yeast res inactive.
COc1ccc([N+](=O)[O-])cc1NC(=S)Nc1ccccc1 was read as TDP-43 yeast inh -4.9%, FUS yeast rescue inactive, aSyn yeast inh -0.1% and Abeta yeast res inactive.
